High-throughput results as filed in PubChem BioAssay.
In the library only some 6.5% were active in any assay of this set; here they are far more common.
FMDV antiviral – foot and mouth disease virus antiviral activity; AID 1159524; Potency, µM (top dose mostly 57.9 µM), for inactives: at the highest dose activity change, negative = inhibition, most hits filed as inhibitors; FMDV antiviral cell-based qHTS; 1.2% of 410,000 active; calls by dose curve; tested in HEK293T cells; note: read-out not given here; potency is the fitted concentration of half-maximal effect; nearly all actives have a fitted effect of over 45% in size
HCMV inh – blocks human cytomegalovirus replication; AID 1259415; HFF cells, HCMV-luciferase reporter, 72 h; active compounds read low; activity change, negative = inhibition, % at 57.5 µM; 4.5% of 410,000 active; in the data active = activity change below about -60%; inconclusive = no clear call, values can overlap the other calls; inactive = above about -39%
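Human foreskin fibroblasts infected with luciferase-reporter HCMV at MOI 1 PFU/cell, compounds at two doses. Luciferase measured 72 h post infection; normalized to buffer-only basal and Salinomycin (10uM) controls.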
Vaccinia Venus – vaccinia inhibition (Venus reporter); Vaccinia virus Venus reporter expression, fluorescence; 0.46% of 330,000 active; AID 720580; Potency, µM (titrated, usually from 36.5 µM), for the others: at the top dose activity change, negative = inhibition, usual class: inhibitors; calls by dose curve; tested in A549 cells; note: potency is the fitted concentration of half-maximal effect; nearly all actives have a fitted effect of over 30% in size
Lassa entry inh – Lassa virus entry inhibition | Potency, µM (top dose mostly 37.9 µM), for the others: top-dose activity change, negative = inhibition, hits mostly inhibitors | 1.2% of 300,000 active | AID 540256 | Lassa virus pseudotype entry inhibition, cell reporter; calls by dose curve; tested in HEK293 cells; note: potency is the fitted concentration of half-maximal effect; nearly all actives have a fitted effect of over 50% in size
Marburg entry inh – inhibitors of Marburg virus binding or cell entry | Marburg virus pseudotyped entry inhibition, cell reporter | 1.8% of 300,000 active | Potency, µM (titrated, usually from 37.8 µM), inactives show at the top dose activity change, negative = inhibition, most hits filed as inhibitors | AID 540276; calls by dose curve; tested in HEK293 cells; note: potency is the fitted concentration of half-maximal effect
Vaccinia mCherry – inhibitors of vaccinia virus infection (mCherry reporter signal); Vaccinia virus mCherry reporter infection, fluorescence; Potency, µM (doses to about 36.5 µM), for inactives: top-dose activity change, negative = inhibition, actives largely listed as inhibitors; 0.63% of 310,000 active; calls by dose curve; tested in A549 cells; note: potency is the fitted concentration of half-maximal effect; nearly all actives have a fitted effect of over 35% in size
* marks the source's active call; other numbers are inactive results; i = inactive; ? = inconclusive; / = not tested or not shown; + = active, no number; ! = not active in a repeat; [ ] = remark or other dose. % is set by controls: 0 for no effect and ±100 for the full control effect.

SMILES	FMDV antiviral	HCMV inh	Vaccinia Venus	Lassa entry inh	Marburg entry inh	Vaccinia mCherry
Oc1ccc(C=NNc2ccccn2)c(O)c1	11.0%	-98.8*	?	?	?	?
Cn1c(=O)c2sccc2n2c(CCCC(=O)Nc3ccc(Oc4ccc(Cl)cc4)cc3)nnc12	?	-76.3*	-28.9%	-13.4%[46.1 µM]	/	?
Cc1nn(S(=O)(=O)c2ccc(C(C)(C)C)cc2)c(C)c1S(=O)(=O)N1CCC(C)CC1	23.8%	-8.5	-10.2%	-0.7%[46.1 µM]	/	-14.3%
Cc1cccc(NC(=O)CSc2nc3ccccc3c3nc(CCc4c(C)n[nH]c4C)nn23)c1	?	-81.7*!	-15.6%	?	18.3µM*	-29.3%
CC(C)(C)c1ccc(/C=C/C(=O)Nc2ccc(S(N)(=O)=O)cc2)cc1	?	?	?	-13.7%[46.1 µM]	?	-22.6%
Cc1ccc(C(=O)NC(=S)NCc2cccnc2)cc1C	8.3%	?	/	/	/	/
CC(=O)C1=C(O)C(=O)N(c2cccc(C(=O)O)c2)[C@@H]1c1ccc(F)cc1	/	/	/	/	25.3%	/
O=C(CN1CCOCC1)c1ccc2cc[nH]c2c1	16.1%	1.8	-4.0%	-12.6%	0.2%	-7.7%
O=[N+]([O-])c1ccc(Sc2ncc3ccccn23)nc1	-4.0%	-65.2*	/	/	/	/
COc1ccc(S(=O)(=O)Nc2ccc3c(c2)n(C)c(=O)n3C)cc1C	17.7%	156.5	-16.8%	-18.3%	?	-8.3%
Cc1ccccc1-n1c(SCC(=O)NC(N)=O)nc2sc(-c3ccccc3)cc2c1=O	-7.0%	-71.2*	-27.8%	-4.2%	?	?
O=C(Nc1nc(-c2ccccc2)cs1)c1ccc2c(=O)n3c(nc2c1)CCCCC3	15.8µM*	-89.5*	/	/	-7.6%	/
O=C(CN1CCCCCC1)Nc1ccccc1C(=O)Nc1ccccc1	-13.2%	-20.3	-10.6%	14.4%	-1.4%	i
O=C(C1CC1)N1CC(=O)N2[C@@H](CO)[C@H](c3ccc(Br)cc3)[C@@H]2C1	/	-16.9	/	/	/	/
Fc1ccc(-c2cnn3c(-c4cccs4)ccnc23)cc1	-52.7%	302.9	-1.1%	10µM*	?	-6.2%
COc1ccc(-c2csc(N3CCN(S(=O)(=O)c4ccc5c(c4)NC(=O)CO5)CC3)n2)cc1	?	-87.7*	/	/	/	/
CC(=O)Nc1cccc(-c2cnc(N)c(C(=O)c3cccnc3)n2)c1	-3.7%	/	10µM*	/	/	12.6µM*
CC1=C(C(=O)Nc2ccccc2)C(c2ccc(O)cc2)n2nc(-c3ccc(Cl)cc3)nc2N1 (centres undefined)	0.0%	-5.8	-6.8%	?	?	-14.6%
CC(=O)c1ccc(NC(=O)c2ccc(-c3nc(CSc4ccccc4)c(C)o3)cc2)cc1	?	-76.5*	?	-0.4%[46.1 µM]	/	-29.0%
O=C(O)COc1ccc2c3c(c(=O)oc2c1)CCCC3	-6.5%	-79.8*	0.2%	2.3%[46.1 µM]	0.5%[46.1 µM]	i
Clc1ccc2c(c1)C(N1CCNCC1)=Nc1ccccc1O2	2.4%	-37.9	?	?	10.3µM*!	-22.6%
COc1ccc(S(=O)(=O)N(CC(=O)Nc2ccc(F)c(Cl)c2)c2ccc(C)cc2)cc1OC	-17.7%	-37.6	-9.3%	?	/	-9.2%
Cc1ccc(S(=O)(=O)C(CNC(=O)Cc2ccc(Cl)cc2)c2cccs2)cc1 (centres undefined)	-6.8%	-4.1	-21.5%	?	/	-5.3%
COCCNC(=O)C1(C)CCN(C(=O)c2oc3ccccc3c2C)C1 (centres undefined)	3.8%	3.6	-7.5%	/	/	28.3%
O=C(NC1(C(F)(F)F)N=C(c2ccccc2)N(C2CCCCC2)C1=O)c1ccc(F)cc1 (centres undefined)	0.0%	-29.9	-8.2%	-10.2%[46.1 µM]	?	-0.4%
SMILES	FMDV antiviral	HCMV inh	Vaccinia Venus	Lassa entry inh	Marburg entry inh	Vaccinia mCherry
Cn1nnnc1SC1CC(=O)N(c2ccccc2)C1=O (centres undefined)	1.0%	10.5	3.7%	-16.6%	?	i
NC(=S)N/N=C/c1ccc(C(F)(F)F)cc1	-4.3%	-88.3*	?	?	-20.8%	1.78µM*
NC(=O)C1CCN(CC(O)CSc2ccccc2)CC1 (centres undefined)	4.9%	9.5	/	/	/	/
COc1ccc(Nc2nc(N3CCOCC3)nc(N3CCOCC3)n2)cc1	-21.9%	25.3	/	/	/	/
CC(=O)Nc1ccc(NC(=O)COC(=O)c2c3c(nc4ccccc24)CCN(Cc2ccccc2)C3)cc1	?	25.7	-28.8%	?	?	?
CC(=O)Nc1c([N+](=O)[O-])cc(C)c(Cl)c1[N+](=O)[O-]	-12.7%	-77.0*	-26.6%	-17.0%[46.1 µM]	?	?
Cc1c(C(=O)N2CC3CCC2C3)sc2ncnc(NCCc3c[nH]c4ccccc34)c12 (centres undefined)	?	/	-25.1%	/	/	?
OC1(c2cccnc2)CCN(Cc2ccc3c(c2)CN(Cc2ccc4nsnc4c2)CCO3)CC1	?	/	-20.8%	/	/	-24.9%
COc1ccccc1/C=N/NC(=Nc1ccc(C)cc1)c1nc2ccccc2s1	/	/	/	/	5.8%	/
O=C(Nc1cccc2c1CCCC2)c1cc([N+](=O)[O-])ccc1Cl	?	-104.8*	-23.7%	?	-24.0%	-4.9%[1.46 µM]
COc1ccc(OC)c(-c2csc(NC(=O)Cc3ccccc3OC)n2)c1	46.8%	29.8	?	7.94µM*	?	-22.7%
Cc1cc(Cl)nc2nc(Cl)ccc12	/	/	-9.4%	/	/	25.1%
CCCCCCCOC(=O)C[N+](C)(C)CCOC1CC2CCC1(C)C2(C)C (centres undefined)	35.5µM*	-73.1*	?	?	11.2µM*	i
Cc1cc(C(=O)N2CCOCC2)c(C)o1	-8.3%	-98.8*	7.2%	5.7%[46.1 µM]	17.5%[46.1 µM]	i
Cc1cccc(CN2C(=O)[C@H]3Cc4c([nH]c5ccccc45)C(C)(C)N3C2=O)c1	35.5µM*	37.1	/	/	/	/
COc1ccccc1NC(=O)Nc1ccc(Cl)c(S(=O)(=O)Nc2ccccc2OC)c1	3.9%	3.6	-6.7%	?	?	-8.0%
O=C(Nc1cccc(S(=O)(=O)N2CCCC2)c1)c1ccc2c(=O)n3c(nc2c1)CCCCC3	12.6µM*	-66.4*	?	20.6µM*	?	?
CN1c2ccccc2C(C)(C)C12CC(c1cccc(S(=O)(=O)N3CCCC3)c1)=NO2 (centres undefined)	-24.1%	-71.8*	2.0%	0.517µM*	0.461µM*	i
COC(=O)c1ccc(C(=O)N(CCN(C)C)c2nc3c(Cl)cccc3s2)cc1	-7.1%	0.0	/	/	/	/
CCCNC(=O)c1ccc(Cn2c(=O)c3cccn3c3cccnc32)cc1	0.5%	-23.4	-4.7%	16.1%[46.1 µM]	/	-13.3%
COc1ccc(-c2cc(C(F)F)n3ncc(C(=O)Nc4ccc(C(=O)N5CCOCC5)cc4)c3n2)cc1	-18.1%	-67.5*	/	/	/	/
